# System: Lefty1
# Assay: Lefty1 protein binding to printed compounds – biochemical, small-molecule microarray, 635/667 nm fluorescence, primary screen (AID 1139)
# Conditions: fluorescence 635/667, higher = more signal
row,Compound,composite z-score
1,CC(C)CCN1CCc2nc(COc3ccccc3)c3c(c2C1)CO[C@@H](C)C3,0.0377
2,O=C(NN=C1C[C@@H](O)[C@@H](O)[C@@H]2[C@@H]3C(=O)N(Cc4ccccc4)C(=O)[C@@H]3CC[C@@H]12)OCc1ccccc1,0.321
3,CO[C@@H]1COC(=O)[C@@H](C)COC(=O)[C@@H](C)NC(=O)CC=C[C@@H]1C,1.43
4,CO[C@@H]1COC(=O)CC=C[C@@H](C)[C@@H]2C=C[C@H](O)[C@@H](COC(=O)CC=C[C@H]1C)O2,1.66
5,COC(=O)[C@@H]1CC[C@H](C)[C@@H](c2ccc(C)cc2)N1C(=O)c1ccc(C=NO[C@H](C)c2cn([C@H](CO)Cc3ccccc3)nn2)cc1,0.957
6,CCC=CCCC(OC(=O)c1ccc(Br)cc1)C1=CCCCC1=O (stereo unspecified),0.876
7,CO[C@H]1COC(=O)[C@@H](C)COC(=O)[C@H](COCc2ccccc2)NC(=O)CC=C[C@H]1C,1.09
8,CCOC(=O)CCN1C(=O)[C@H]2[C@H]3[C@H](O)[C@H](O)CC(=NOCC(C)C)[C@H]3CC[C@H]2C1=O,-0.0892
9,C#CCCCON=C1C[C@@H](O)[C@@H](O)[C@@H]2[C@@H]3C(=O)N(CC)C(=O)[C@@H]3CC[C@@H]12,0.289
10,CON=C1[C@H]2CCn3c(=O)n(-c4ccccc4)c(=O)n3[C@H]2[C@H](O)[C@@H]2O[C@H]12,0.695
11,CC(C)=CCCC(C)=CCON=C1C[C@@H](O)[C@@H](O)[C@@H]2[C@@H]3C(=O)N(C(C)(C)C)C(=O)[C@@H]3CC[C@@H]12,0.351
12,CC(C)(C)N1C(=O)[C@H]2[C@H]3[C@H](O)[C@H](O)CC(=O)[C@@H]3CC[C@H]2C1=O,0.49
13,CC(=O)OC[C@H]1O[C@H](CC=NO[C@H](C)c2cn([C@H](CO)Cc3ccccc3)nn2)C=C[C@@H]1OC(C)=O,0.732
14,C=Cc1ccc([C@H]2N[C@H](C(=O)O)CC[C@@H]2C)cc1,0.431
15,O=C(C=Cc1ccc2c(c1)OCO2)c1ccc(F)cc1,1.21
16,C[C@@H]1CC[C@H]2C(=O)O[C@@H](Cc3ccccc3)CN2[C@H]1c1ccc(Br)cc1,0.495
17,C=CC1=C[C@H](O)[C@@H]2O[C@@H]2C12OCCCO2,0.0863
18,CCN1C(=O)[C@H]2[C@H]3[C@H](O)[C@H](O)CC(=NO[C@@H](C)c4cn([C@H](CO)Cc5ccccc5)nn4)[C@@H]3CC[C@H]2C1=O,0.926

row,Compound,composite z-score
1,CCOC(=O)[C@H](Cc1ccccc1)NC(=O)CCC1CC(OC(=O)NCc2ccc3c(c2)OCO3)CC2(CCCC(COC(=O)NCCC(C)C)O2)O1 (stereo partly specified),0.722
2,O=C1[C@H]2[C@H]3[C@H](O)[C@H](O)CC(=NOC[C@@H](O)COCc4ccco4)[C@H]3CC[C@H]2C(=O)N1C[C@@H]1CCCO1,1.34
3,CC(C)=NO[C@H](C)c1cn([C@H](CO)Cc2ccccc2)nn1,0.137
4,O=C1CCCC=C1C(O)CCCCBr (stereo unspecified),0.564
5,COC(=O)CC=C[C@@H](C)[C@@H](C=NOC[C@@H](O)[C@H]1O[C@@H]2OC(C)(C)O[C@@H]2[C@H]1O)NS(=O)(=O)c1ccc(C)cc1,0.223
6,CCOC(=O)[C@H](Cc1ccccc1)NC(=O)CCC1CC(OC(=O)NCCc2ccc(F)cc2)CC2(CCCC(COC(=O)NCc3ccccc3)O2)O1 (stereo partly specified),0.833
7,COC(=O)CC=C[C@@H](C)[C@@H](C=NOC(C)CN1CCCc2nc(C)c(C)cc21)OC (stereo partly specified),0.677
8,O=C1CCCC=C1C(O)CCOC(c1ccccc1)(c1ccccc1)c1ccccc1 (stereo unspecified),0.458
9,C[C@@H]1C=CCC(=O)OC[C@H]2O[C@@H](C=C[C@@H]2O)[C@H](C)C=CCC(=O)OC1,1.71
10,CO[C@@H]1C=CCC(=O)N[C@@H](C)C(=O)OC[C@@H](OC)[C@H](C)CCCC(=O)OC[C@H]1C,1.37
11,Cc1ccc(S(=O)(=O)OC[C@H]2CN3[C@H](c4ccc(Br)cc4)[C@@H](C)CC[C@H]3C(=O)O2)cc1,0.198
12,CC(C)=CCCC(C)=CCON=C1C[C@@H](O)[C@@H](O)[C@@H]2[C@@H]3C(=O)N(C4CCCCC4)C(=O)[C@@H]3CC[C@@H]12,0.791
13,O=C1C=C[C@@H](O)[C@@H]2[C@@H]3C(=O)N(C[C@@H]4CCCO4)C(=O)[C@@H]3CC[C@@H]12,0.756
14,CCOC(=O)[C@H](CC(C)C)NC(=O)CCC1CC(OC(=O)NCc2cccc3ccccc23)CC2(CCCC(COC(=O)NCCCN3CCCC3=O)O2)O1 (stereo partly specified),0.925
15,Cc1ccc(S(=O)(=O)N[C@H]2COC(=O)CC=C[C@@H](C)COC(=O)CC=C[C@@H]2C)cc1,1.23
16,Cn1c(=O)n2n(c1=O)[C@H]1[C@H](O)[C@@H]3O[C@@H]3C(=O)[C@H]1CC2,0.455
17,O=C1C[C@@H](O)[C@@H](O)[C@@H]2[C@@H]3C(=O)N(C[C@@H]4CCCO4)C(=O)[C@@H]3CC[C@@H]12,0.42
18,COc1ccc(O[C@H]2C=C[C@@H](c3ccccc3)O[C@@H]2CON=C2[C@H]3CCn4c(=O)n(-c5ccccc5)c(=O)n4[C@H]3[C@H](O)[C@@H]3O[C@H]23)cc1,0.451
